# Source: publication PMC7862700, “An all-to-all approach to the identification of sequence-specific readers for epigenetic DNA modifications on cytosine”
# Experiments:
# Assay in all cases: DAPPL (digital affinity profiling via proximity ligation, sequencing); 10 mM Tris-HCl pH 7.5, 50 mM NaCl, 1 mM DTT, 4% glycerol, room temperature, 30 min; GST-TFs on glutathione beads, 16-mer random dsDNA library, 0.1% formaldehyde crosslink after washing; high values mean tight binding
# [1] = biological target: T1, FLI1 (Homo sapiens, UniProt Q01543 1-452); settings: protein: recombinant; tags: N-terminal GST; dsDNA, one strand shown
# T1 sequence: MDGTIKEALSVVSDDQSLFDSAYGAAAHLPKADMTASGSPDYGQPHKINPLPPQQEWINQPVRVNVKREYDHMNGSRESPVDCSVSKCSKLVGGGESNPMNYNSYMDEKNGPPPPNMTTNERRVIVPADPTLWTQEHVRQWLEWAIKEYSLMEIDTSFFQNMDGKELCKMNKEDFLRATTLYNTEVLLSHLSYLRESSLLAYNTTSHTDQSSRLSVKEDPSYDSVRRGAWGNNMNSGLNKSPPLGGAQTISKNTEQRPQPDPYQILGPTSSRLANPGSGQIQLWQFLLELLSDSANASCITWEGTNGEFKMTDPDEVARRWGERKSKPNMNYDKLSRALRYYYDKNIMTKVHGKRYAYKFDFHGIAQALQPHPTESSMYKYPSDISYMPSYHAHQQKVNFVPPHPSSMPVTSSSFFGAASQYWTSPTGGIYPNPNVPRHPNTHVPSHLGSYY
# Summary of the method: (§1)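 Each value of binding signal is a hexamer's read frequency for a factor divided by the same hexamer's frequency in the tag-only sample. Barcoded, bead-captured GST fusions of human transcription factors made in yeast were pooled with that sample and incubated with 200 nmole of a random double-stranded 16-mer DNA library in Tris/NaCl/DTT/glycerol buffer at room temperature for 30 min. Washing, 0.1% formaldehyde crosslinking, proximity ligation, PCR and Illumina NextSeq500 sequencing followed.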
# [2] = biological target: T2, ELK1 (Homo sapiens, UniProt P19419 1-428); settings: protein: recombinant; tags: N-terminal GST; dsDNA, one strand shown
# T2 sequence: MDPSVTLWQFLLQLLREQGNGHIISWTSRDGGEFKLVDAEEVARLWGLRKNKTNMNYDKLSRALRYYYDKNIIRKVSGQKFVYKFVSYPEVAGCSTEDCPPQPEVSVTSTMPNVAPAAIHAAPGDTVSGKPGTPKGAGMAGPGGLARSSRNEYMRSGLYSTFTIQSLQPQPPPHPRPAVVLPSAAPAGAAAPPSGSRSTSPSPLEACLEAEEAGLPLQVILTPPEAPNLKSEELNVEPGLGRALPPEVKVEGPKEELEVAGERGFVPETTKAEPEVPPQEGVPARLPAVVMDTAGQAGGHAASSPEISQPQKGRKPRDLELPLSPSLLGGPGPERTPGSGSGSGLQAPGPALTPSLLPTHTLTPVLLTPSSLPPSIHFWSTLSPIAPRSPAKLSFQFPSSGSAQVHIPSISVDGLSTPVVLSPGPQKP
# Summary of the method: as §1
# [3] = biological target: T3, GABPA (Homo sapiens, UniProt Q06546 1-454); settings: protein: recombinant; tags: N-terminal GST; dsDNA, one strand shown
# T3 sequence: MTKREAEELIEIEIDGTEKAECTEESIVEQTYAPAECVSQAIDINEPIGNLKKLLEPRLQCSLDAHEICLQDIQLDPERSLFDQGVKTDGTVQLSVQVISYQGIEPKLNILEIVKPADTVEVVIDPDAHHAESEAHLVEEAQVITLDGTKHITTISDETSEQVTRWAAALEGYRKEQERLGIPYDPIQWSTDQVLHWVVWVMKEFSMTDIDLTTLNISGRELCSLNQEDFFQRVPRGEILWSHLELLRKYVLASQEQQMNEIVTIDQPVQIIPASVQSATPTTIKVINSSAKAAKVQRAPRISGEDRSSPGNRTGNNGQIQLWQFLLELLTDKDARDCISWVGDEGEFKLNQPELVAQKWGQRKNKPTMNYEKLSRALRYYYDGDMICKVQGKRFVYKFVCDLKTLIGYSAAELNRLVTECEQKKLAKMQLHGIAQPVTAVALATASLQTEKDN
# Summary of the method: as §1
# [4] = biological target: T4, ERG (Homo sapiens, UniProt P11308 1-479); settings: protein: recombinant; tags: N-terminal GST; dsDNA, one strand shown
# T4 sequence: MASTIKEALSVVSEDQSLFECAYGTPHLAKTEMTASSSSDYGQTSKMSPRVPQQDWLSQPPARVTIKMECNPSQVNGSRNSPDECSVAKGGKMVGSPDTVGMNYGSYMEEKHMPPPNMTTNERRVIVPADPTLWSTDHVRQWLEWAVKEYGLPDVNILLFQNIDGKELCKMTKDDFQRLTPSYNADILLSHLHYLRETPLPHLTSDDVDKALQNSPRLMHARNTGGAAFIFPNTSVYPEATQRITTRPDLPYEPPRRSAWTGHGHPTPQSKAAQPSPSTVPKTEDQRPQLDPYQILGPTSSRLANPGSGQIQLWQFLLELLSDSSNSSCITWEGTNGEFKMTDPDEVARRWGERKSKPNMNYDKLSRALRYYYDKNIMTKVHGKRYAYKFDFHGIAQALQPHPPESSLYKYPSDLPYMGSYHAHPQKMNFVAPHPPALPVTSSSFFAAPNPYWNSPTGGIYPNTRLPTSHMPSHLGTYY
# Summary of the method: as §1
# [5] = biological target: ELF1 (Homo sapiens, UniProt P32519 1-619); settings: protein: recombinant; tags: N-terminal GST; dsDNA, one strand shown
# Summary of the method: as §1
# [6] = biological target: T5, EHF (Homo sapiens, UniProt Q9NZC4 1-300); settings: protein: recombinant; tags: N-terminal GST; dsDNA, one strand shown
# T5 sequence: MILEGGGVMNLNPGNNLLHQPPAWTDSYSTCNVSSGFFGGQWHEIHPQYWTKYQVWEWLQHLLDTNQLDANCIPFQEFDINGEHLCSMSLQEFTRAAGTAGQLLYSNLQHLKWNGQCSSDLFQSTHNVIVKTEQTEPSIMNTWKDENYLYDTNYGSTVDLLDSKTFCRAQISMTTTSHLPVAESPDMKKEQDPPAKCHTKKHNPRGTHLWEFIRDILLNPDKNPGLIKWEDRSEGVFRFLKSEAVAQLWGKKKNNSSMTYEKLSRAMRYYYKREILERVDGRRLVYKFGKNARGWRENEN
# Summary of the method: as §1
# [7] = biological target: SPI1 (Homo sapiens, UniProt P17947 1-270); settings: protein: recombinant; tags: N-terminal GST; dsDNA, one strand shown
# Summary of the method: as §1
# [8] = biological target: SPIB (Homo sapiens, UniProt Q01892 1-262); settings: protein: recombinant; tags: N-terminal GST; dsDNA, one strand shown
# Summary of the method: as §1
# [9] = biological target: T6, ELK3 (Homo sapiens, UniProt P41970 1-407); settings: protein: recombinant; tags: N-terminal GST; dsDNA, one strand shown
# T6 sequence: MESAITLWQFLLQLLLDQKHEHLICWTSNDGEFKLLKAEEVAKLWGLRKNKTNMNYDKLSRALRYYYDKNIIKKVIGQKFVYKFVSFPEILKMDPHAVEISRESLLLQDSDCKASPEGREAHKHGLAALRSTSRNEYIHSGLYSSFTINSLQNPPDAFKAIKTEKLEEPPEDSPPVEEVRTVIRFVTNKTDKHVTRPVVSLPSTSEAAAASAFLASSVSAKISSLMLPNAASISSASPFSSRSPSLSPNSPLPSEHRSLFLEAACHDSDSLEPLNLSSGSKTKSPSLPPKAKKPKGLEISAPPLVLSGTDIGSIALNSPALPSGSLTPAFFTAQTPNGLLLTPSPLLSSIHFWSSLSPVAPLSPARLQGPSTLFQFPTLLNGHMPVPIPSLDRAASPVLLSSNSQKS
# Summary of the method: as §1
# [10] = biological target: T7, FEV (Homo sapiens, UniProt Q99581 1-238); settings: protein: recombinant; tags: N-terminal GST; dsDNA, one strand shown
# T7 sequence: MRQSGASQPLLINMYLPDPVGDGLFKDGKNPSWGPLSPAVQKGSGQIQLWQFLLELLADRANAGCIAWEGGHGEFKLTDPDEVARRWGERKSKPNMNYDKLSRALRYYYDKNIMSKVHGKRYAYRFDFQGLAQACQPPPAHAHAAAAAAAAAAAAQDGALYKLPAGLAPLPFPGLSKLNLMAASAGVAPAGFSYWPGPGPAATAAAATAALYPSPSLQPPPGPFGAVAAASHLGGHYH
# Summary of the method: as §1
# [11] = biological target: ETV5 (Homo sapiens, UniProt P41161 1-510); settings: protein: recombinant; tags: N-terminal GST; dsDNA, one strand shown
# Summary of the method: as §1
# [12] = biological target: HSF1 (Homo sapiens, UniProt Q00613 1-529); settings: protein: recombinant; tags: N-terminal GST; chain copies: 3; dsDNA, one strand shown
# Summary of the method: as §1
# [13] = biological target: T8, SPIC (Homo sapiens, UniProt Q8N5J4 1-248); settings: protein: recombinant; tags: N-terminal GST; dsDNA, one strand shown
# T8 sequence: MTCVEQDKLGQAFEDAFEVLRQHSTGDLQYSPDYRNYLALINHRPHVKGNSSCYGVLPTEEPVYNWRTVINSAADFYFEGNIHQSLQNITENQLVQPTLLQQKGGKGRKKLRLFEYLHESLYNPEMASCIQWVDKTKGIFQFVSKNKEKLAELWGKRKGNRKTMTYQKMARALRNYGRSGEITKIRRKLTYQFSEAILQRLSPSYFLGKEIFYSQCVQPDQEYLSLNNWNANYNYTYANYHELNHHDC
# Summary of the method: as §1
# [14] = biological target: ELF4 (Homo sapiens, UniProt Q99607 1-663); settings: protein: recombinant; tags: N-terminal GST; dsDNA, one strand shown
# Summary of the method: as §1
# [15] = biological target: T9, ELK4 (Homo sapiens, UniProt P28324-2 1-405); settings: protein: recombinant; tags: N-terminal GST; dsDNA, one strand shown
# T9 sequence: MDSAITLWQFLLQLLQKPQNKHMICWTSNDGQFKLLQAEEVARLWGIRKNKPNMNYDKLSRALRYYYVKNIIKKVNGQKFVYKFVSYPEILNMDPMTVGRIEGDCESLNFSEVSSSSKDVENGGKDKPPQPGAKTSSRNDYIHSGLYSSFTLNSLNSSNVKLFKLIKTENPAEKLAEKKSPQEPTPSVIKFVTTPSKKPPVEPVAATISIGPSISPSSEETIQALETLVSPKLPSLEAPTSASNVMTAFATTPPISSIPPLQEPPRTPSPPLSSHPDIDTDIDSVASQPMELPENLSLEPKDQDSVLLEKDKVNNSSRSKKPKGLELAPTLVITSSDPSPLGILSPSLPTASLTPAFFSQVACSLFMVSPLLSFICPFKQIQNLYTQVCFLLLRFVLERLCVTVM
# Summary of the method: as §1
# [16] = biological target: T10, ETV2 (Homo sapiens, UniProt O00321 1-342); settings: protein: recombinant; tags: N-terminal GST; dsDNA, one strand shown
# T10 sequence: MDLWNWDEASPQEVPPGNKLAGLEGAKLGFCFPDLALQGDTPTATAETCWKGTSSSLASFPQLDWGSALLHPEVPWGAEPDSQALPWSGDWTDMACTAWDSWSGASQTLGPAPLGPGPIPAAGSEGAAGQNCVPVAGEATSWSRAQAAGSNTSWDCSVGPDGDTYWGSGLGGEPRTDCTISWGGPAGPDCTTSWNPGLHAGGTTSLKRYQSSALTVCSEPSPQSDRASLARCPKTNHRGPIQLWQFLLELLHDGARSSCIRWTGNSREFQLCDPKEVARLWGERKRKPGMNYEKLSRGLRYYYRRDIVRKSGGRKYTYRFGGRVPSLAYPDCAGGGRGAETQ
# Summary of the method: as §1
# [17] = biological target: T11, ELF3 (Homo sapiens, UniProt P78545 1-371); settings: protein: recombinant; tags: N-terminal GST; dsDNA, one strand shown
# T11 sequence: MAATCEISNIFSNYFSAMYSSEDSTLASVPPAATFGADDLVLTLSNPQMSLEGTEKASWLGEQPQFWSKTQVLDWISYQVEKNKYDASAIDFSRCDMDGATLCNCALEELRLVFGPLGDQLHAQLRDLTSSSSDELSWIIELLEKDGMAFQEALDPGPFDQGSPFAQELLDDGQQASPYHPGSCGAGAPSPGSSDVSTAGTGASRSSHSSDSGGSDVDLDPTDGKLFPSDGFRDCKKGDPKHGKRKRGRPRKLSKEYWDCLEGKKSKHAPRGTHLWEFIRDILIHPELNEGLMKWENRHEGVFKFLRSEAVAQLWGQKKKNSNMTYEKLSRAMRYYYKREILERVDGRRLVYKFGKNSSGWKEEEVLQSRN
# Summary of the method: as §1
# [18] = biological target: CRX (Homo sapiens, UniProt O43186 1-299); settings: protein: recombinant; tags: N-terminal GST; dsDNA, one strand shown
# Summary of the method: as §1
# [19] = biological target: ETV1 (Homo sapiens, UniProt P50549 1-477); settings: protein: recombinant; tags: N-terminal GST; dsDNA, one strand shown
# Summary of the method: as §1
# Chain of SPIB (Q01892 whole entry): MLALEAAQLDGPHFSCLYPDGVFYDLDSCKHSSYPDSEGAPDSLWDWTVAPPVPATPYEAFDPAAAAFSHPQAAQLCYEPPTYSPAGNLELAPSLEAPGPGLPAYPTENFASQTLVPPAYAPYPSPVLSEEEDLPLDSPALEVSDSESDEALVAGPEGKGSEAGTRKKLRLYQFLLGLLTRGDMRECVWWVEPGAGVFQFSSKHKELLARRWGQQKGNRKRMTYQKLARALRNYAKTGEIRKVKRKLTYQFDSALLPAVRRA
# Chain of ELF1 (P32519 whole entry): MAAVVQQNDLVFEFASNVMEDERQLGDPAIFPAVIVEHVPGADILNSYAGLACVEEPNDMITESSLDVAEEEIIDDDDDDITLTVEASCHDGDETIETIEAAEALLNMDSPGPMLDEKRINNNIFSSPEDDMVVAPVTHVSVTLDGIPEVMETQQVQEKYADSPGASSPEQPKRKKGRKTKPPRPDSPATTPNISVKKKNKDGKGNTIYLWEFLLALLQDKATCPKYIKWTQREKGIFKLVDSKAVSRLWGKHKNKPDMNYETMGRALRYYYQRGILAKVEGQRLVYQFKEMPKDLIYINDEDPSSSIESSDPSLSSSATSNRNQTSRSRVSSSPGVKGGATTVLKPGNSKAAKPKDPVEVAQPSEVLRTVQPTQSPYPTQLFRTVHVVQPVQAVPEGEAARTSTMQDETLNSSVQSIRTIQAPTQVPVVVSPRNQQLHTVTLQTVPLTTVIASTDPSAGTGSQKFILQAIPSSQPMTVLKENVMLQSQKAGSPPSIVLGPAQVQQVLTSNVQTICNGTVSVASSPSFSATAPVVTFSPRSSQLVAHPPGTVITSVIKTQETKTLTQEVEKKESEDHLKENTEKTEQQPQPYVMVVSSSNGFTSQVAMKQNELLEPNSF
# Chain of ELF4 (Q99607 whole entry): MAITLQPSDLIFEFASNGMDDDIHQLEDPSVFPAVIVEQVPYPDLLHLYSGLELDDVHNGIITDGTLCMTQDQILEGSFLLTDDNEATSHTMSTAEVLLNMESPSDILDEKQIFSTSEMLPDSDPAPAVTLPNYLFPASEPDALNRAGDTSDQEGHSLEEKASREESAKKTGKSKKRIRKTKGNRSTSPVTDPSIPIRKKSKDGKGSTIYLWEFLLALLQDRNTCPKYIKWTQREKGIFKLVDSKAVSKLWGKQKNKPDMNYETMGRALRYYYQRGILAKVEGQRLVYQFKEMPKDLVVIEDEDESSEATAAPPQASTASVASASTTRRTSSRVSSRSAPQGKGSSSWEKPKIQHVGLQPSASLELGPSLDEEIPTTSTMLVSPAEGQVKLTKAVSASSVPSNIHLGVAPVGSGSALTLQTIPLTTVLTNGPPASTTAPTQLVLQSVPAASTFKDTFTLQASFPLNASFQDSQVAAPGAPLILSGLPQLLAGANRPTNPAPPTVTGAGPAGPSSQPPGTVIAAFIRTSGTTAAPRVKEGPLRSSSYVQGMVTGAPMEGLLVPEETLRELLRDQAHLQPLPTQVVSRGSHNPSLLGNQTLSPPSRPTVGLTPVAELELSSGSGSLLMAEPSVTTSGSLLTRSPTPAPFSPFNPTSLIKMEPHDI
# Chain of HSF1 (Q00613 whole entry): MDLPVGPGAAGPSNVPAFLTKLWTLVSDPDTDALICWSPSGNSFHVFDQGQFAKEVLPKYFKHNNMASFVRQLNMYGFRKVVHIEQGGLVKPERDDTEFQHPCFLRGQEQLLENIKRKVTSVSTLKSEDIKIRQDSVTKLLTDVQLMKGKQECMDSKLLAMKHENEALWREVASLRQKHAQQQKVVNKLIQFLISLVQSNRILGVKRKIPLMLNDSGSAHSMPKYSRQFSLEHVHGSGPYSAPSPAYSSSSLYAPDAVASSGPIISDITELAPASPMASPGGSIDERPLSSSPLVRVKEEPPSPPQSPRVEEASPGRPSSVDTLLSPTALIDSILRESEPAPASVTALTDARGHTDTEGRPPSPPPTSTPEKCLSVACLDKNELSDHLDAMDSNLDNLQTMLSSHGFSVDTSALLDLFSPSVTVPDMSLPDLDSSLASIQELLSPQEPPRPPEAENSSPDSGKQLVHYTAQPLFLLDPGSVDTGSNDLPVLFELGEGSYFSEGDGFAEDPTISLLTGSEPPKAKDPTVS
# Chain of ETV5 (P41161 whole entry): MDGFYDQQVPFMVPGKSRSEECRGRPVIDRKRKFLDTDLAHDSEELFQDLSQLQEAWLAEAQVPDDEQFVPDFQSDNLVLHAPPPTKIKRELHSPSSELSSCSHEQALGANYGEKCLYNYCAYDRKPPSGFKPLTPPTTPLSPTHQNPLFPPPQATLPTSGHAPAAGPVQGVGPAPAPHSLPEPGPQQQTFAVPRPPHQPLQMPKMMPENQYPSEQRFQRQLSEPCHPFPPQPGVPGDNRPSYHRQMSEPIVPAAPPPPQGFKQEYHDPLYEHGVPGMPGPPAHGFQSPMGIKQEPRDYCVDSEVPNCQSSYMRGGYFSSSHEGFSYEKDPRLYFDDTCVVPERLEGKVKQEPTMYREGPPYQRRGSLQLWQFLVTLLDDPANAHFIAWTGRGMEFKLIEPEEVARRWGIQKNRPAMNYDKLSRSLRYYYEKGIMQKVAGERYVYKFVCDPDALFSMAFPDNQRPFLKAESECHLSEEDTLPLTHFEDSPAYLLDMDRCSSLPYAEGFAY
# Chain of CRX (O43186 whole entry): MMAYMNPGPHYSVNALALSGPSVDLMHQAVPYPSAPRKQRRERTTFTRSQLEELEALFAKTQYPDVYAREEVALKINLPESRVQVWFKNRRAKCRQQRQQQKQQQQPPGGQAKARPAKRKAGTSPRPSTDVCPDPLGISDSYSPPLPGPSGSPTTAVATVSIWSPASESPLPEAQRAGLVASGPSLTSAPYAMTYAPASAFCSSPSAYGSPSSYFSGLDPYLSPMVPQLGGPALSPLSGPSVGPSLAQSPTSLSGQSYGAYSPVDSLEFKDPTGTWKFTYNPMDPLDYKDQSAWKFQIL
# Chain of ETV1 (P50549 whole entry): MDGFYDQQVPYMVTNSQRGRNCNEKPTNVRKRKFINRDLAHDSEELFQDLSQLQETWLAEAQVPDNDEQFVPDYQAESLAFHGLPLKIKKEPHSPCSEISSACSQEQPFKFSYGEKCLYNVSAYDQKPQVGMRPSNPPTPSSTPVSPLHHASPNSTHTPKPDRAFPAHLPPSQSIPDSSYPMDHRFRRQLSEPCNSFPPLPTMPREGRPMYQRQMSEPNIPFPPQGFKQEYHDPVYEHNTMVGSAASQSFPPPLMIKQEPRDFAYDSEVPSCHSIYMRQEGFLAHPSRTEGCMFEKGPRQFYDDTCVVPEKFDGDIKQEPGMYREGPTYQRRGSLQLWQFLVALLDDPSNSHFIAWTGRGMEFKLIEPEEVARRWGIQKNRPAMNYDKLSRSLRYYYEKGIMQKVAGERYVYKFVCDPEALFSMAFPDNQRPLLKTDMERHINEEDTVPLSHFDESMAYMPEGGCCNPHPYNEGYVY
sequence,measurement,setting,value
GCTCTT,binding signal,[1],"1.58 fold enrichment (6-mer frequency, TF over GST control)"
same,binding signal,[2],"1.55 fold enrichment (6-mer frequency, TF over GST control)"
same,binding signal,[3],"1.52 fold enrichment (6-mer frequency, TF over GST control)"
same,binding signal,[4],"1.39 fold enrichment (6-mer frequency, TF over GST control)"
same,binding signal,[5],"1.66 fold enrichment (6-mer frequency, TF over GST control)"
same,binding signal,[6],"1.29 fold enrichment (6-mer frequency, TF over GST control)"
same,binding signal,[7],"1.37 fold enrichment (6-mer frequency, TF over GST control)"
same,binding signal,[8],"1.49 fold enrichment (6-mer frequency, TF over GST control)"
same,binding signal,[9],"1.56 fold enrichment (6-mer frequency, TF over GST control)"
same,binding signal,[10],"1.48 fold enrichment (6-mer frequency, TF over GST control)"
same,binding signal,[11],"1.53 fold enrichment (6-mer frequency, TF over GST control)"
same,binding signal,[12],"1.34 fold enrichment (6-mer frequency, TF over GST control)"
same,binding signal,[13],"1.31 fold enrichment (6-mer frequency, TF over GST control)"
same,binding signal,[14],"1.56 fold enrichment (6-mer frequency, TF over GST control)"
same,binding signal,[15],"1.41 fold enrichment (6-mer frequency, TF over GST control)"
same,binding signal,[16],"1.61 fold enrichment (6-mer frequency, TF over GST control)"
same,binding signal,[17],"1.58 fold enrichment (6-mer frequency, TF over GST control)"
same,binding signal,[18],"1.55 fold enrichment (6-mer frequency, TF over GST control)"
same,binding signal,[19],"1.54 fold enrichment (6-mer frequency, TF over GST control)"
